Among the data in PubChem BioAssay AID2205 (University of Pittsburgh Molecular Library Screening Center, 2009) are % Hoechst-high responders, % tubulin-high responders and toxicity values, retold here.

Each structure is given as a SMILES string. Screen size: about 200,000 compounds; about 1,600 (0.8%) were called active.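 Rule for the calls: active = plate Z-score above 3 for both tubulin-high and condensed-nucleus cell shares, with cell loss under 80%, at 10 µM; inactive = the rest, inconclusive results apart.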 This excerpt belongs to a sample that is enriched for actives.

The nature of the experiment: tubulin staining increase by stabilizing compounds – imaging, high-content imaging, primary screen (AID 2205).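 For % tubulin-high responders: anti alpha tubulin signal scored within the nucleus-defined area of each cell.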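 For toxicity: 0% = mean cell density of plate MIN control wells and 100% = no cells.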 The conditions noted are these: HeLa tubulin immunostaining HCS, 24 h, at 10 µM; % Hoechst-high responders: measured here: nuclear condensation Hoechst responders, stronger effect = higher value, share of cells brighter than vehicle mean+2SD; % tubulin-high responders: stronger effect = higher value, share of cells brighter than vehicle mean+2SD; toxicity: measured here: cytotoxicity by cell density.
For the molecule `COc1ccc(/C=C/C(=O)Nc2ccc3c(c2)OCCO3)cc1OC`, the % Hoechst-high responders was found to be 1.93%, the % tubulin-high responders was 1.43% (inactive) and the toxicity came out at 9.72%.

For `O=S(=O)(c1cccc(C(F)(F)F)c1)N1CCN(c2cnccn2)CC1`, the % Hoechst-high responders amounted to 2.29%, the % tubulin-high responders is 4.64% (inactive) and the toxicity was 6.14%.

For `COc1ccc(-n2nnnc2-c2nc3ccccc3s2)cc1`, the % Hoechst-high responders was 2.51%, the % tubulin-high responders was 4.84% (inactive) and the toxicity was found to be 1.66%.

For `CN(NC(=O)c1ccccc1)c1nc2ccccc2nc1C(F)(F)F`, the % Hoechst-high responders is 38%, the % tubulin-high responders was 48.6% (active) and the toxicity is 33.5%.

`CCOC(=O)CSC1=C(C#N)C(c2ccco2)C(C(=O)OCc2ccccc2)=C(C)N1` (stereo unspecified): the % Hoechst-high responders is 31.7%, the % tubulin-high responders was 50.8% (active) and the toxicity is 30%.

As to `CC(=O)c1ccc(Oc2cc(C)nc(-n3nc(C)cc3C)n2)cc1`, the % Hoechst-high responders was found to be 57.9%, the % tubulin-high responders is 17.9% (active) and the toxicity is 18.9%.

With `Fc1c(F)c(C(F)(F)F)c(F)c(F)c1N1CCN(c2ccc3nnc(C(F)(F)F)n3n2)CC1`, the % Hoechst-high responders was 7.05%, the % tubulin-high responders was 6.71% (active) and the toxicity stood at 8.52%.

With `CCC(=O)/C=C1\Sc2ccccc2N1CC`, the % Hoechst-high responders worked out at 0.853%, the % tubulin-high responders is 4.83% (inactive) and the toxicity stood at 6.64%.

With `COc1ccc(C(=O)NC(=S)Nc2ccc(N3CCCC3)cc2)cc1OC`, the % Hoechst-high responders stood at 1.47%, the % tubulin-high responders is 1.79% (inactive) and the toxicity turned out to be 9.06%.

Turning to `COc1ccccc1OCCNC(=O)c1cc([N+](=O)[O-])cc([N+](=O)[O-])c1`, the % Hoechst-high responders was 1.79%, the % tubulin-high responders is 2.35% (inactive) and the toxicity was found to be 4.5%.

With `O=C(NN=C1CCC(=NNC(=O)c2cccnc2)CC1)c1cccnc1`, the % Hoechst-high responders is 2.04%, the % tubulin-high responders is 1.75% (inactive) and the toxicity was found to be 6.55%.

As for `NS(=O)(=O)c1ccc(CCNC(=O)CCCn2c(SCC(=O)N3CCCC3)nc3ccsc3c2=O)cc1`, the % Hoechst-high responders turned out to be 2.7%, the % tubulin-high responders is 1.43% (inactive) and the toxicity came to 6.34%.

For `Cc1csc(NC(=O)Nc2ccccc2[N+](=O)[O-])n1`, the % Hoechst-high responders was 2.72%, the % tubulin-high responders is 1.89% (inactive) and the toxicity was 4.62%.

Regarding `C=CCSC1=C(C#N)C(c2cc(Br)c(O)c(OC)c2)CC(=O)N1` (stereo unspecified), the % Hoechst-high responders was found to be 5.45%, the % tubulin-high responders was 1.66% (inactive) and the toxicity is 9.07%.

For `CSc1nc(N(C)NC(=O)c2cccc(C)c2)c2ccccc2n1`, the % Hoechst-high responders was 33.9%, the % tubulin-high responders is 13.4% (inactive) and the toxicity was 39.2%.

In the case of `COC(=O)c1ccc(NCC(=O)N2CCCCCC2)cc1`, the % Hoechst-high responders is 2.09%, the % tubulin-high responders was 3.14% (inactive) and the toxicity was determined as 2.78%.

With `COc1ccc(N2CCN(C(=O)C3CCN(S(=O)(=O)c4ccc(C)cc4)CC3)CC2)cc1`, the % Hoechst-high responders was found to be 2.46%, the % tubulin-high responders was 4.98% (inactive) and the toxicity was 9.28%.

For `CCC(C)NC(=O)/C=C/c1ccc(S(=O)(=O)NCc2ccco2)cc1` (stereo unspecified), the % Hoechst-high responders came to 1.97%, the % tubulin-high responders is 1.46% (inactive) and the toxicity came to 3.99%.

For `COc1ccccc1CNC(=O)c1cc(=O)c2ccccc2o1`, the % Hoechst-high responders turned out to be 2.39%, the % tubulin-high responders is 1.71% (inactive) and the toxicity amounted to 11.9%.

On to `c1ccc(C2CNCc3c2ccc2ccccc32)cc1` (stereo unspecified), for which the % Hoechst-high responders is 32.1%, the % tubulin-high responders is 14% (active) and the toxicity amounted to 25.9%.

Turning to `Cc1cccc(C)c1NC(=O)CSc1ccc([N+](=O)[O-])cn1`, the % Hoechst-high responders is 2.4%, the % tubulin-high responders was 2.2% (inactive) and the toxicity stood at 2.93%.

As to `Cc1ccc(-c2csc(SCC(=O)Nc3cc(C)on3)n2)cc1`, the % Hoechst-high responders was 0.903%, the % tubulin-high responders was 2.28% (inactive) and the toxicity is 2.29%.

Take `O=C1CC(N2CCN(c3ccc(F)cc3)CC2)C(=O)N1c1ccccc1` (stereo unspecified): the % Hoechst-high responders turned out to be 1.93%, the % tubulin-high responders is 2.61% (inactive) and the toxicity amounted to 4.03%.

Regarding `Cc1ccc(C2CC(=O)NC(SCC(=O)OCc3ccccc3)=C2C#N)o1` (stereo unspecified), the % Hoechst-high responders came to 13%, the % tubulin-high responders is 33.6% (active) and the toxicity turned out to be 51.7%.

On to `Cc1onc(C(=O)NCc2ccc(F)cc2)c1[N+](=O)[O-]`, for which the % Hoechst-high responders came out at 1.75%, the % tubulin-high responders was 2.95% (inactive) and the toxicity came out at 6.2%.

Consider `N/C(=N\OS(=O)(=O)c1cccc([N+](=O)[O-])c1)c1ccncc1`, for which the % Hoechst-high responders is 2%, the % tubulin-high responders was 1.6% (inactive) and the toxicity was determined as 1.69%.

With `Cc1cc(CNC(=O)c2cccc([N+](=O)[O-])c2)c2ccccc2n1`, the % Hoechst-high responders is 2.57%, the % tubulin-high responders was 3.83% (inactive) and the toxicity came to 1.18%.

`COc1ccccc1NC(=O)C1=C(C)Nc2nc3ccccc3n2C1c1cccs1` (stereo unspecified): the % Hoechst-high responders worked out at 37.9%, the % tubulin-high responders was 14.5% (active) and the toxicity was 54.8%.

Regarding `Cc1nccn1CCCNC(=O)CC1C(=O)NCCN1Cc1ccc(Cl)c(F)c1` (stereo unspecified), the % Hoechst-high responders was 2.31%, the % tubulin-high responders was 2.68% (inactive) and the toxicity stood at 1.05%.

On to `COC(=O)c1cc(C(=O)N(Cc2ccccc2)c2ccccn2)cc([N+](=O)[O-])c1`, for which the % Hoechst-high responders amounted to 2.13%, the % tubulin-high responders is 3.91% (inactive) and the toxicity was 2.76%.

As to `CC(=O)N1C(=O)/C(=C2\SC(=S)N(NC(=O)c3ccc(O)cc3)C2=O)c2ccccc21`, the % Hoechst-high responders is 2.97%, the % tubulin-high responders was 2.55% (inactive) and the toxicity is 3.4%.

Regarding `O=C(N/N=C/c1c(Cl)[nH]c2ccccc12)c1sc2ccccc2c1Cl`, the % Hoechst-high responders came to 42.8%, the % tubulin-high responders is 18.9% (active) and the toxicity was 32.3%.

`Cc1ccc(C(=O)NC(=S)Nc2ccccc2C)cc1`: the % Hoechst-high responders came out at 1.22%, the % tubulin-high responders is 1.11% (inactive) and the toxicity amounted to 8.22%.

As to `C/C(CC1CC(C)(C)OC1=O)=N/Nc1nc(-c2ccccc2)cs1` (stereo unspecified), the % Hoechst-high responders is 2.24%, the % tubulin-high responders was 6.39% (inactive) and the toxicity amounted to 11.5%.

In the case of `Cc1cccc(-c2ncc(CN3CCC(CO)(CCCc4ccccc4)CC3)cn2)c1`, the % Hoechst-high responders was 2.55%, the % tubulin-high responders is 2.1% (inactive) and the toxicity was found to be 2.96%.

For `CC1=C(C(=O)OCc2ccccc2)C(c2ccco2)n2ncnc2N1` (stereo unspecified), the % Hoechst-high responders was 2.47%, the % tubulin-high responders is 2.96% (inactive) and the toxicity was 10.1%.

Consider `CCOC(=O)C1=C(C)Nc2nc3ccccc3n2C1c1cccs1` (stereo unspecified), for which the % Hoechst-high responders is 2.61%, the % tubulin-high responders is 1.67% (inactive) and the toxicity came to 7.26%.
